{
  "source": "ChEMBL document CHEMBL3988442",
  "about": "“University of Dundee, Small-Polar-MMV Screening Library” (2021)",
  "note": "About 13,000 (27%) of roughly 48,000 compounds showed an effect of 50% or more. The list shows a part of the results.",
  "data": [
    {"system": "Wolbachia pipientis", "assay": "Anti-Wolbachia Cell-Based Screen", "type": "functional", "set-up": "scale not given: in the data most compounds retested in dose-response had high values", "conditions": "5 µM", "units": {"Percent Effect": "%"}, "values": [
      {"smiles": "O=C(NCCCOC1CCCCC1)C1NCCc2[nH]cnc21", "note": "(stereo unspecified)", "Percent Effect": -2.739},
      {"smiles": "O=C(C1CCC1)N1CC[C@H](O)[C@@H]1Cc1cccnc1.O=C(O)C(F)(F)F", "Percent Effect": 95.67},
      {"smiles": "CCCc1noc(C(C)N2CCN(c3ccc(C#N)cn3)CC2)n1", "note": "(stereo unspecified)", "Percent Effect": 130.1},
      {"smiles": "c1cc(CNCC2CNc3ccnn3C2)cc(OC2CCCC2)n1", "note": "(stereo unspecified)", "Percent Effect": 105.3},
      {"smiles": "COCCN1CCC(CNC(=O)C2(c3ccc(Br)cc3)CCCC2)C1", "note": "(stereo unspecified)", "Percent Effect": 150.6},
      {"smiles": "Cc1nc2n(n1)CC(NCc1nc(C)c(C)o1)CC2", "note": "(stereo unspecified)", "Percent Effect": -8.158},
      {"smiles": "Cc1ccc(OCC(O)Cn2ncc3cnn(C)c(=O)c32)cc1", "note": "(stereo unspecified)", "Percent Effect": -11.22},
      {"smiles": "Cc1ccc(CNC2CCc3nc(C(C)C)nn3C2)o1", "note": "(stereo unspecified)", "Percent Effect": 110.7},
      {"smiles": "CN(C)c1cc(CNC(=O)c2cn(-c3ccc(F)cc3)nn2)ccn1", "Percent Effect": -3.053},
      {"smiles": "O=C(Cc1cccnc1)N1CCC(OCc2ccccc2)CC1", "Percent Effect": 5.712},
      {"smiles": "O=C(NCCn1ccnc1)N1CCN(Cc2cccnc2)CC1", "Percent Effect": 109.3},
      {"smiles": "Cc1ccc(OCCN(C)S(=O)(=O)N2CCOCC2)cc1", "Percent Effect": -11.92},
      {"smiles": "CC(C)c1nc2c(n1C)CCN(CC(=O)Nc1cccnc1)C2", "Percent Effect": 119.2},
      {"smiles": "Cc1cc(CN2CC[C@H]3C(=O)N(c4cccnc4)CCO[C@H]3C2)no1", "Percent Effect": -10.41},
      {"smiles": "CCC(=O)Nc1nnc(CCCOc2ccccc2)s1", "Percent Effect": -6.738},
      {"smiles": "CCCc1noc(CCC(=O)N2CCCC2c2noc(C3CC3)n2)n1", "note": "(stereo unspecified)", "Percent Effect": -5.991},
      {"smiles": "COCCN1C(=O)[C@H]2CC[C@@H]1CN(C(=O)Cc1c(F)cccc1Cl)C2", "Percent Effect": -1.329},
      {"smiles": "CN(Cc1ccccc1)C(=O)CCN1CCC2(CC1)[C@H](O)C[C@@H]2O", "Percent Effect": -5.462},
      {"smiles": "CCN1CCOC(CNCc2ccc(OC)c(F)c2)C1", "note": "(stereo unspecified)", "Percent Effect": -3.361},
      {"smiles": "CN(C)CC1CN(Cc2c(Cl)ccc3cccnc23)CCO1", "note": "(stereo unspecified)", "Percent Effect": -12.27},
      {"smiles": "Cc1cc(C2CCCN2C(=O)COc2ccc(CC#N)cc2)on1", "note": "(stereo unspecified)", "Percent Effect": -5.28},
      {"smiles": "CC(C)c1cc(NCC2(N(C)C)CCCC2)ncn1", "Percent Effect": -5.055},
      {"smiles": "Cn1ccc(CS(=O)(=O)Cc2cccc(F)c2)cc1=O", "Percent Effect": 13.57},
      {"smiles": "CC(=O)Nc1cc(Br)cnc1OCC(F)(F)F", "Percent Effect": -6.07},
      {"smiles": "CCCNC(=O)Cc1c(C)nc2c(c1C)c(=O)[nH]n2C", "Percent Effect": -12.53},
      {"smiles": "CCc1nc(CN2CCCN(C(=O)CC3CCCC3)CC2)cs1", "Percent Effect": -10.08},
      {"smiles": "CCn1cnnc1CNC(=O)c1ccc(Cl)cc1F", "Percent Effect": 9.197},
      {"smiles": "CN1CCN(Cc2nc3ccccc3[nH]2)[C@H]2CS(=O)(=O)C[C@H]21", "Percent Effect": -11.18},
      {"smiles": "CC(NC(=O)CCC(=O)c1cccs1)c1nnc2n1CCCCC2", "note": "(stereo unspecified)", "Percent Effect": -1.581},
      {"smiles": "CN(C)CCO[C@@H]1CC[C@H]2[C@H]1OCCN2C(=O)c1ccnnc1.O=C(O)C(F)(F)F", "Percent Effect": 98},
      {"smiles": "Cc1cc(C)n(CC2CN(Cc3cccc(C(N)=O)c3)CCO2)n1", "note": "(stereo unspecified)", "Percent Effect": -10.5},
      {"smiles": "Cc1cccc(C(C(=O)NCc2nc(-c3cccnc3)no2)N(C)C)c1", "note": "(stereo unspecified)", "Percent Effect": -3.627},
      {"smiles": "CC(C(=O)Nc1ccnn1C(C)C)N1CCN(Cc2ccccc2)CC1", "note": "(stereo unspecified)", "Percent Effect": -23.16},
      {"smiles": "CN(Cc1ccco1)Cc1ccccc1CNC(=O)c1ccncc1", "Percent Effect": 21.51},
      {"smiles": "Cc1cc2c(C)cc(O)cc2c(=O)o1", "Percent Effect": -3.203},
      {"smiles": "Cc1ncccc1Oc1nccnc1C1CCN(C(C)C)CC1", "Percent Effect": -4.012},
      {"smiles": "O=C(O)C(F)(F)F.O=C(O)C(F)(F)F.c1cc(CN2CCC3(CCOCC3COCC3CC3)CC2)ccn1", "note": "(stereo unspecified)", "Percent Effect": -8.349},
      {"smiles": "Cc1nnc(CCNC(=O)C(c2ccc(F)cc2)N(C)C)[nH]1", "note": "(stereo unspecified)", "Percent Effect": 15.69},
      {"smiles": "Cc1ncsc1C(=O)NCC1CCC2(CCNCC2)CO1.Cl", "note": "(stereo unspecified)", "Percent Effect": -19.17},
      {"smiles": "CN(Cc1nccn1C)S(=O)(=O)c1cccc(C#N)c1", "Percent Effect": 5.7},
      {"smiles": "CCc1nnc(C(C)N2CCN(CCC(=O)NC3CC3)CC2)o1", "note": "(stereo unspecified)", "Percent Effect": 108.9},
      {"smiles": "Cc1cc(NC(=O)c2ccc(N3CCOCC3)c(F)c2)[nH]n1", "Percent Effect": -5.615},
      {"smiles": "CCS(=O)(=O)N1C[C@H]2CC[C@@]3(N=C(C)N(CC(C)C)C3=O)[C@H]2C1", "Percent Effect": 17.11},
      {"smiles": "COc1nc(C)ccc1CNC(=O)NC(C)Cc1c(C)nn(C)c1C", "note": "(stereo unspecified)", "Percent Effect": -7.556},
      {"smiles": "CO[C@H]1CN(C(=O)c2cccc(C)n2)CC[C@@]12CCCO2", "Percent Effect": 114.9},
      {"smiles": "COc1cc2c(cc1-c1nc3c(cnn3C(C)C3CC3)[nH]1)OCO2", "note": "(stereo unspecified)", "Percent Effect": -2.531},
      {"smiles": "CNS(=O)(=O)c1cccc(C(C)NCc2nccn2C(C)C)c1", "note": "(stereo unspecified)", "Percent Effect": -13.68},
      {"smiles": "COCCn1ccc(NC(=O)Nc2ccncc2)n1", "Percent Effect": 5.636},
      {"smiles": "O=C(C1CC1)N1C[C@@H](F)[C@@H](OCc2nc3cc(F)ccc3[nH]2)C1", "Percent Effect": -13.75},
      {"smiles": "CC(C(=O)N1CCN(C(=O)c2ccc(F)cc2)CC1)n1ccnc1", "note": "(stereo unspecified)", "Percent Effect": -9.233},
      {"smiles": "CC(=O)Nc1nc(C(=O)N2CCCC(c3cc(C)[nH]n3)C2)cs1", "note": "(stereo unspecified)", "Percent Effect": -0.9316},
      {"smiles": "CSc1ccc(C(C)NC(=O)c2cc(C)on2)cc1", "note": "(stereo unspecified)", "Percent Effect": -17.95},
      {"smiles": "CCC(C)(N)c1nc(=O)c(C)c(C)[nH]1", "note": "(stereo unspecified)", "Percent Effect": -33.14},
      {"smiles": "Cc1ccccc1C(=O)NCCC(=O)NS(=O)(=O)c1cccnc1", "Percent Effect": -14.99},
      {"smiles": "Cn1c(-c2ccccc2)nn(CCNS(=O)(=O)c2ccccc2Cl)c1=O", "Percent Effect": -1.369},
      {"smiles": "Cl.O=C(NC1CCCC1)c1cc(C2CCCNC2)n[nH]1", "note": "(stereo unspecified)", "Percent Effect": 150.1},
      {"smiles": "COCCN1CCCCC12CC(=O)N(c1ccccc1OC)C2.O=C(O)C(F)(F)F", "note": "(stereo unspecified)", "Percent Effect": 105},
      {"smiles": "Cc1cnc(C(=O)N2CCC3(CC2)CC(c2ccncc2)C(=O)N3)cn1", "note": "(stereo unspecified)", "Percent Effect": -2.987},
      {"smiles": "O=C(c1ccc2[nH]nnc2c1)N1C[C@H](O)[C@]2(CCCO2)C1", "Percent Effect": 107.9},
      {"smiles": "CCn1c(C)nnc1CN(C)C1CCN(Cc2cnc(C)cn2)C1", "note": "(stereo unspecified)", "Percent Effect": -10.08},
      {"smiles": "CCn1nc(C)c(CNC(=O)NCC(C)(O)c2ccc(C)o2)c1C", "note": "(stereo unspecified)", "Percent Effect": 57.07},
      {"smiles": "O=C(NCCN1CCOCC1)NCc1ccccc1-n1cccn1", "Percent Effect": 1.937},
      {"smiles": "CC(C)Nc1ncc(-c2csc(NC(=O)C[C@H]3COCCN3)n2)cn1", "Percent Effect": 64.22},
      {"smiles": "COCCN(C)C[C@H]1C[C@H](CO)CN(C(=O)c2ccc(=O)n(C)c2)C1", "Percent Effect": 90.72},
      {"smiles": "O=C(CCC(=O)N1CCNC(=O)C1c1cccc(F)c1)NC1CCCC1", "note": "(stereo unspecified)", "Percent Effect": -14.56},
      {"smiles": "COc1cc(C)nc(N2CCN(C(C)c3nc(C4CC4)no3)CC2)n1", "note": "(stereo unspecified)", "Percent Effect": 4.237}
    ]}
  ]
}
